Cruzain Triton = blocks cruzain activity in presence of Triton detergent; purified cruzain, Z-FR-AMC fluorescence, 0.01% Triton; P25779; AID 1478; 0.43% of 200,000 active; Potency, µM, actives largely listed as inhibitors; further: nearly all actives have a fitted effect of over 40% in size
Target sequence (P25779 123-467 limits assumed): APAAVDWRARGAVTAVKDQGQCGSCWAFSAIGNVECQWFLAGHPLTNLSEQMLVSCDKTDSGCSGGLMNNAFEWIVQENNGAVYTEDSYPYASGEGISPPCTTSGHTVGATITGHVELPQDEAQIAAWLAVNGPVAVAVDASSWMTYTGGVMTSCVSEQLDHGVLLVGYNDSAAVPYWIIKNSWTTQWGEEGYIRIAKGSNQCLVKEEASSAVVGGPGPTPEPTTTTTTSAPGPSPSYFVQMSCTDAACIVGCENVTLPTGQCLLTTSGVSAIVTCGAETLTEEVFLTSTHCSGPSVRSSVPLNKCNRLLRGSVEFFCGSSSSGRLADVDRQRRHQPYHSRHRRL
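Read-out: AMC fluorescence (360 nm excitation, 450 nm emission), four reads over 2 min, first-to-third difference used. Conditions: cruzain 1.5 nM, Z-FR-AMC 2 uM, pH 5.5 acetate, 5 mM DTT, 0.01% Triton X-100.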
Cruzain noTriton = blocks cruzain activity in detergent-free assay; AID 1476; Potency, µM, actives largely listed as inhibitors; purified cruzain, Z-FR-AMC fluorescence, no detergent; 2.3% of 200,000 active; P25779; further: nearly all actives have a fitted effect of over 40% in size
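Purified cruzain at 1.5 nM, pre-incubated 15 min with compound at room temperature in 100 mM sodium acetate pH 5.5, 5 mM DTT, 0.00005% Triton X-100. Reaction started with 2 uM Z-FR-AMC; AMC fluorescence increase over 60 s gives rate.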
Of the large screens only hits and unclear results are named; the others gave an inactive call; ! = a repeat was not active. Shown are actives, neighbours in structure and some others; about 2.4% of the full set was active somewhere. The call rests on the fitted dose curve; in most records, active means well fitted curve in the direction sought with a large enough effect; inconclusive means small, poorly fitted or top-dose-only effect, or another doubt; inactive means no such curve, though single readings can be large; an effect the other way counts as inactive or inconclusive.

O=C(CN1C(=O)CC(c2ccco2)Sc2ccccc21)Nc1ccc(OC(F)(F)F)cc1 (stereo not given)	none
CS(=O)(=O)c1sc2nc(-c3cccs3)cc(-c3ccccc3)c2c1N	Cruzain noTriton 20µM
COC(=O)c1c(NC(=O)CN2CCN(Cc3ccc4c(c3)OCO4)CC2)sc(C)c1C	none
N#Cc1c(/N=C/c2ccco2)oc(-c2ccccc2)c1-c1ccccc1	none
CCCCOc1ccc(CNC(=O)c2ccc(NC(=O)N3CCCCc4ccccc43)cc2)cc1	none
CC(=O)Nc1ccc(C2=NN(Cc3nnc(-c4ccccc4)o3)C(=O)SC2)cc1	Cruzain noTriton inconclusive
Cc1ccc2c(Cl)cc(Cl)c(OCC(=O)Nc3cccc(S(=O)(=O)N(C)C)c3)c2n1	Cruzain noTriton 12.6µM
NC(=S)N=Nc1c(O)[nH]c2cc(F)c(F)cc12	Cruzain Triton 14µM, Cruzain noTriton 10µM
Cn1nnnc1SCCCNCc1cc(Cl)ccc1OCc1ccccc1F	none
COc1ccc(S(=O)(=O)Nc2ccccc2C(=O)NCc2ccco2)cc1Br	Cruzain Triton inconclusive, Cruzain noTriton 25.1µM
Cc1cc(C)nc(NC(=NCCc2c[nH]c3ccccc23)NC(=O)Nc2ccc(Cl)c(Cl)c2)n1	Cruzain noTriton 7.9µM
OC[C@@H](O)CNc1ncnc2ccccc12	none
COc1ccc(-c2csc(/C(C#N)=C/Nc3ccc4c(c3)OCCO4)n2)cc1	Cruzain noTriton 12.6µM
Cc1ccc(Cn2ccc(NC(=O)c3cc4nc5c(c(C(F)(F)F)n4n3)CCc3ccccc3-5)n2)cc1	none
CCC(C)c1ccccc1OCC(=O)Nc1ccc(S(=O)(=O)Nc2cc(C)on2)cc1 (stereo not given)	none
COc1ccc(-c2cc(C(=O)OCC(=O)c3cccc([N+](=O)[O-])c3)c3cc(C)ccc3n2)cc1	Cruzain noTriton 10µM
CCOc1ccc(C(=O)COC(C)=O)cc1	none
OB(O)c1cc2ccccc2o1	none
CCOc1ccc(NC(=O)c2oc3ccccc3c2NC(=O)C2CCCCC2)cc1	none
COc1ccc(-c2cc(C(C)=O)c(C)n2CCC(=O)Nc2ccc(C)c(Cl)c2)cc1	none
Cc1nc(N2CCOCC2)c2c(C(=O)NCc3ccc(Cl)cc3)c(C)oc2n1	none
COc1cc(C(=O)Nc2nc(-c3ccc(Cl)cc3)c(C)s2)ccc1OCC(=O)Nc1ccc(F)cc1	Cruzain noTriton 15.8µM
C[C@H](NC(=O)[C@@H]1C[C@H]1[C@@H](NC(=O)OCc1ccccc1)c1ccccc1)c1ccccc1	Cruzain noTriton 16µM
CCOC(=O)c1c(NC(=O)c2cc(-c3ccc(Cl)s3)nc3ccccc23)sc(C(N)=O)c1C	none
Cc1ccc(-c2nc(-c3nccc4ccccc34)oc2-c2ccccc2)cc1	none
COc1ccc(C(=O)On2c(-c3ccc(Br)cc3)nc3ccccc3c2=O)cc1	Cruzain noTriton inconclusive
COc1cccc(OC(=O)CSc2nnc(-c3cccs3)o2)c1	none
Fc1ccc(Nc2nc(-c3ccc(F)cc3)c3c(n2)-c2ccccc2OC3)cc1	Cruzain noTriton inconclusive
COc1ccc(/C=C/C(=O)Nc2ccc3nc4c(c(Nc5ccc(OC)c(OC)c5)c3c2)CCCC4)cc1	Cruzain noTriton inconclusive
CCOc1cc(/C=N/NC(N)=O)cc(Br)c1OCc1ccccc1	none
CSCC[C@H](NC(=O)CC(C)(C)C)c1nc2ccccc2[nH]1	none
O=C(OCc1nc2ccccc2s1)c1cccs1	none
O=P1(O)Oc2c(c(-c3ccccc3)cc3ccc4ccccc4c23)-c2c(-c3ccccc3)cc3ccc4ccccc4c3c2O1	Cruzain Triton 25µM
COc1ccc(-c2cc(C(F)(F)F)nc(N3CCN(C)CC3)n2)cc1	none
CCOc1ccc(NC(=O)CC2C(=O)N(c3ccc(OC)cc3)C(=O)N2CCC2=CCCCC2)cc1 (stereo not given)	none
CCOC(=O)c1ccc(NC(=O)c2oc3c(c2C)-c2nn(Cc4ccccc4Cl)cc2CC3)cc1	none
CCc1cccc(C)c1NC(=O)c1cc(S(=O)(=O)NCc2ccccc2Cl)ccc1F	none
CC(=O)c1cccc(NC(=O)CCS(=O)(=O)c2cc(Br)cc3c2N(C(=O)C2CC2)CC3)c1	none
CCCCc1nn2c(=O)cc(COC(=O)COc3ccc(C)cc3)nc2s1	none
Cc1cc(C(=O)CSc2nnc(-c3cccs3)o2)c(C)n1-c1ccccc1	Cruzain noTriton 25.1µM
CC1CCC(C(C)C)C(OC(=O)C2=C3c4ccccc4S(=O)(=O)N3CC2)C1 (stereo not given)	Cruzain Triton inconclusive, Cruzain noTriton 31.6µM
O=C(CSc1nc2c(cnn2-c2ccc(F)cc2)c(=O)[nH]1)Nc1ccccc1C(F)(F)F	none
COC(=O)c1ccc2c(=O)[nH]c(CN3c4ccccc4CC3C)nc2c1 (stereo not given)	Cruzain noTriton inconclusive
CCN(CC)S(=O)(=O)c1ccc(-c2nnc(SCc3nnc(-c4ccccc4)o3)o2)cc1	Cruzain noTriton 25µM
Cc1cccc(OCCN2CSC(=S)N(C)C2)c1	none
Cc1nc(N2CCN(S(=O)(=O)c3ccc(F)cc3)CC2)c2c(C)c(C)sc2n1	none
CN1C(=O)/C(=C\c2cc(N=Nc3ccccc3)ccc2O)SC1=S	Cruzain noTriton 25µM
CN(C)c1ccc(Sc2nnc(NC(=O)Nc3ccc(Cl)cc3Cl)s2)cc1	Cruzain noTriton 10µM
O/N=C/c1c[nH]c2ccccc12	none
CC1=C(C(=O)N2CCN(c3ccc(Cl)cc3)CC2)C2(CCC(C)CC2)OC1=O (stereo not given)	none
COc1cc(OC)cc(-c2nc3ccccc3c(=O)n2OC(=O)c2ccc(Br)cc2)c1	Cruzain noTriton 25.1µM
CCN(c1ccc(OC)cc1)S(=O)(=O)c1nnc(NC(=O)c2ccccc2C)s1	none
O=[N+]([O-])c1ccccc1S(=O)(=O)NCCC1=CCCCC1	none
CCc1ccc(NS(=O)(=O)c2ccc3[nH]cc(C(=O)NCCCOC(C)C)c(=O)c3c2)cc1	Cruzain noTriton 20µM
C=CCC(O)c1ccccc1 (stereo not given)	none
COc1ccccc1Nc1nc(-c2ccc(F)cc2)c2c(n1)-c1ccccc1OC2	Cruzain noTriton 10µM
Brc1cccc(-c2nnc(-c3ccccc3)o2)c1	none
CCC(=O)N1CCc2cc(Br)cc(S(=O)(=O)N3CCCC(C(=O)Nc4cccc(F)c4)C3)c21 (stereo not given)	none
Cc1cccn2c(=O)c3cc(C(=O)NCc4ccco4)c(=N)n(CCOCCO)c3nc12	none
CCOC(=O)C(Cc1ccccc1)C(=O)Nc1ccccc1C (stereo not given)	none
CCNC(=O)COC(=O)CNC(=O)c1cc(Cl)cc([N+](=O)[O-])c1	Cruzain Triton 7.9µM, Cruzain noTriton 7.9µM
Cc1cccc(C)c1NC(=O)CCC(=O)N1Cc2ccccc2Oc2ncccc21	none
O=S(=O)(Nc1nc2ccccc2nc1Nc1ccc(N2CCOCC2)cc1)c1cc(Cl)ccc1Cl	Cruzain noTriton 20µM
COc1ccc2cc3cc(C(=O)NCc4ccco4)oc3nc2c1	none
Cc1ccc(-n2nnnc2C(Cl)c2nnnn2-c2ccc(C)cc2)cc1	none
CCOc1ccc(NC(=O)c2c(NCc3cccs3)sc3c2CCCCC3)cc1	none
COc1cccc(C(=O)CC2(O)C(=O)Nc3ccc(Cl)cc32)c1 (stereo not given)	none
Cc1nn(-c2ccc(S(=O)(=O)O)cc2)c(O)c1N=Nc1ccc(-c2ccc(N=Nc3ccc4c(S(=O)(=O)O)cc(S(=O)(=O)O)c(N)c4c3O)c(O)c2)cc1O.[Cu].[Cu]	none
CCOc1ccc(-n2c(SCC(=O)N3CCCc4ccccc43)nc3c([nH]c4ccccc43)c2=O)cc1	none

Source: PubChem (National Center for Advancing Translational Sciences (NCATS))
